# Laboratory results: PubChem BioAssay AID686978 (National Center for Advancing Translational Sciences (NCATS), 2013)
# “And” between values parts separate entries of the source, which are not always exact repeats. Identical values can stand only once. The whole screen tested about 420,000 compounds, of which about 64,000 (15%) were called active. Inconclusive results (about 27%) are left out. This excerpt belongs to a sample that is enriched for actives. Values without a mark were called inactive. Calls come from the whole dose curve; as a rule, active = well fitted inhibition curve with a large enough effect; inconclusive = small, poorly fitted or top-dose-only effect; inactive = flat fitted curve, though single readings scatter.
# Assay: qHTS for Inhibitors of human tyrosyl-DNA phosphodiesterase 1 (TDP1): qHTS in cells in absence of CPT; note: nearly all actives have a fitted effect of over 55% in size
# Settings: DT40 Tdp1-/- hTDP1 cells, no CPT, ATP luminescence, 48 h; series mostly up to 46.2 µM; activity change, negative = growth inhibition: at the top concentration
# Outline: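 Readout: luminescence from CellTiter-Glo after 30 min in the dark at RT. Cells: DT40 Tdp1-/- with stable hTDP1, 400/well. Exposure: compounds alone, ≥48 hr, 37 °C.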
# % is set by controls: 0 for no effect and ±100 for the full control effect; potency is the fitted concentration of half-maximal effect.
SMILES,"activity change, negative = growth inhibition",Potency
COc1ccc(-c2cc(NC=O)c3ncc(-c4cc(OC)c(OC)c(OC)c4)n3c2)c(OC)c1,,0.82 µM (active)
O=C(Cc1ccccc1[N+](=O)[O-])N1CCN(Cc2ccc3c(c2)OCO3)CC1,-18.5%,
CCOC(=O)C(O)(c1ccc(N=Cc2ccccc2O)c(C)c1)C(F)(F)F (stereo not given),26.3%,
COc1ccccc1CNC(=O)Cn1c(=O)oc2cc(Cl)ccc21,,18.4 µM (active)
C[C@]12CC[C@H](O)CC1=C([N+](=O)[O-])CC1C2CC[C@@]2(C)C1CC[C@@H]2O (stereo not given in full),-26.1%,
CN1CCN(/N=C/c2c[nH]c3ccccc23)CC1,2.07%,
CC/C(=N\NC(=O)c1ccccc1O)c1c(O)n(Cc2ccccc2)c(=O)[nH]c1=O,22.5%,
COc1ccc(NC(=O)c2cn(CCC#N)nc2-c2ccc([N+](=O)[O-])cc2)cc1,2.67%,
COc1ccc2[nH]cc(CCNCc3ccc(Br)cc3)c2c1,,10.3 µM (active)
O=C1NC(=O)C(Cc2ccccc2)C(=O)N1,5.35%,
CC=C(C)C(=O)OC1CCN2CC=C(COC(=O)C(O)(C(C)OC)C(C)(C)O)C12 (stereo not given),1.67%,
CCOC(=O)[C@]12Cc3cc(OC)ccc3[C@H]1N(C(C)C)C(=O)c1ccccc12,,6.51 µM (active)
CCN(Cc1ccccc1)S(=O)(=O)c1ccc2c(c1)CCCN2C(C)=O,,18.4 µM (active)
CCOC(=O)CC(SP1(=S)OCC2(CCCCO2)C(C2CCCCO2)O1)C(=O)OCC (stereo not given),-23.8%,
CC(=O)Nc1ccccc1C(=O)OCC(=O)c1cccc2ccccc12,-16.9%,
CCCOC(=O)C1C2c3ccccc3C(c3ccccc32)C1C(=O)O (stereo not given),-12.7%,
CCOP(=S)(OCC)SCOC(=O)NCC(=O)OC,-18.9%,
CN(C)C(=O)NC(O)C(Cl)(Cl)Cl (stereo not given),0.9%,
O=c1[nH]c(O)c(C=Nc2cc(F)cc(F)c2)c(=O)[nH]1,-3.87%,
COc1ccccc1N=Nc1c(O)[nH]c(=S)[nH]c1=O,-17.8%,
COc1cc(Cl)ccc1Nc1ncc(C(=O)N2CCN(c3ccccc3OC)CC2)c2ccccc12,,5.8 µM (active)
O=C(NCC1=C(c2ccc3ccccc3c2)C[C@@H]2CC[C@H]1N2Cc1ccco1)c1cccs1,,23.1 µM (active)
Cc1nc2nc(C)c(CCC(=O)N3CCC4(CC3)OCCO4)c(C)n2n1,-0.828%,
COc1cc2c(cc1OC)[C@@H]1C(=O)c3ccc(O)c(CC=C(C)C)c3OC1CO2 (stereo not given in full),-17.4%,
CCCCCn1c(=O)c(C(=O)NCc2ccccc2)c(O)c2ccccc21,,6.51 µM (active)
Cc1ccccc1N1C(=O)NC(=O)/C(=C\c2cc(C)n(C)c2C)C1=O,0.262%,
Cc1cc(C=C2C(=O)NC(=O)NC2=O)c(C)n1-c1ccncc1,-8.31%,

SMILES,"activity change, negative = growth inhibition",Potency
CCOC(=O)c1ccc(N2C(=O)c3[nH]nc(-c4ccccc4)c3C2c2ccc(C(C)C)cc2)cc1 (stereo not given),,25.9 µM (active)
CCN1C[C@]2(COC)C(O)C[C@H](OC)[C@@]34C5C[C@]6(O)C(OC)C(O)[C@](OC(C)=O)(C5C6OC(=O)c5ccccc5)C(C(OC)C23)C14 (stereo not given in full),2.58%,
CCOP(=S)(OCC)C(O)CCCCCn1c(=O)c(F)cn(C2CCCO2)c1=O (stereo not given),-6.96%,
COC(=O)C1=C(c2ccc(Cl)c(C(F)(F)F)c2)C[C@@H]2CC[C@H]1N2C(=O)NC1CC1,,10.3 µM (active)
CC(C)(c1ccc(OC[C@@H]2CO2)cc1)c1ccc(OC[C@H]2CO2)cc1,,11.9 µM (active)
COC(=O)C1=C(c2ccc(OCc3ccccc3)cc2)C[C@@H]2CC[C@H]1N2C(=O)NCc1cccc(F)c1,,14.6 µM (active)
COCCNC(=O)CN1C2CCC1CC(O)(c1cccnc1)C2 (stereo not given),-16.8%,
CCOP(=O)(OCC)C(NC(=O)NC)C(N)=O (stereo not given),20.8%,
CC(=O)OC1C2CCC3C1(CC(O)[C@@]1(O)[C@@H](CC(O)C1(C)C)[C@]3(C)O)C[C@@]2(C)O (stereo not given in full),0.989%,
c1ccc(CCNC2CCCCCC2)cc1,-14.6%,
O=C(N/N=C/c1c(O)n(C2CC2)c(=S)[nH]c1=O)c1ccccc1Cl,12.7%,
Clc1cccc(Cl)c1Cl,11.4%,
C[C@@H]1Cn2cnc(C(=O)Nc3ccc(CNC(=O)OC(C)(C)C)cc3)c2C(=O)N1,-111%,
CCc1ccc(N(CC)C(=O)CCn2cnc3onc(-c4ccc(F)cc4)c3c2=O)cc1,,13 µM (active)
CCOc1ccc(-c2cc(C)[n+](CCN(CC)CC)c(-c3ccc(OCC)cc3)c2)cc1,,0.184 µM (active)
COc1ccccc1OC(=O)c1ccc(C)c(S(=O)(=O)N2CCOCC2)c1,-10.1%,
c1ccc2sc(C3CCCNC3)nc2c1 (stereo not given),,inactive
Cn1cc(/C=C/c2nc3ccccc3c(=O)n2-c2ccccc2)c2ccccc21,,8.2 µM (active)
CN1CC[C@H](c2c(O)cc(O)c3c(=O)cc(-c4ccccc4Cl)oc23)[C@H](O)C1,,0.0282 µM (active)
CCCCn1c(=O)c(C(=O)Nc2ccccc2Cl)c(O)c2ccccc21,,25.9 µM (active)
O=C(N/N=C/c1c(O)n(C2CC2)c(=S)[nH]c1=O)c1ccccc1,2.47%,
COC1CC(OC2CC[C@@]3(C=O)C4CC[C@]5(C)C(C6=CC(=O)OC6)CC[C@@]5(O)C4CC[C@]3(O)C2)OC(C)C1O (stereo not given in full),,0.92 µM (active)
Cc1ccc(P(=S)(c2ccc(C)o2)N2CCOCC2)o1,-28.3%,
CCOC(=O)C(O)(c1ccc(N)c(OC)c1)C(F)(F)F (stereo not given),-3.69%,
C=CCSSCC=C,2.53%,
N=c1ccccn1Cc1ccccc1,-7.46%,
O=C1NC(=O)N(Cc2ccco2)C(=O)/C1=C\c1cccn1CCOc1ccccc1,-1.44%,

SMILES,"activity change, negative = growth inhibition",Potency
CC(=O)N1CN2CN(C(C)=O)CC(C(=O)c3ccc(Br)cc3)(C2)C1,9.67%,
O=C(c1ccccc1[N+](=O)[O-])N1CCC2(CC1)OCCO2,-1.62%,
c1ccc(Cc2nn3c(Cn4cnc5ccccc54)nnc3s2)cc1,,23.1 µM (active)
COc1ccccc1NC(=O)N1C[C@@H]2C[C@@H](C1)c1cccc(=O)n1C2,2.23%,
CN1[C@@H]2CC[C@H]1CC(OC(=O)c1cc(Cl)cc(Cl)c1)C2 (stereo not given in full),,13.3 µM (active) and 11.9 µM (active)
COc1ccc(-n2nnnc2C(c2cccc3ccccc23)N2CCC(n3c(=O)[nH]c4ccccc43)CC2)cc1 (stereo not given),,16.4 µM (active)
c1cncc(CNCCc2c[nH]c3ccccc23)c1,-6.22%,
Cc1ccc(-c2cc(C(=O)N3CCC4(CC3)OCCO4)no2)cc1,-26.7%,
Cc1ccsc1C(=O)C1CCCN(Cc2ccc(O)cc2)C1 (stereo not given),-18%,
CN(C)C(=O)Oc1ccc2c(c1)O/C(=C\c1ccccc1)C2=O,1.24%,
CN1CCc2cc3c(cc2[C@H]1[C@@H]1OC(=O)c2c1ccc1c2OCO1)OCO3,,inactive
CCN1c2nc3c(C)cccn3c(=O)c2CC2(C(=O)N(C)C(=O)N(C)C2=O)C1C (stereo not given),-4.11%,
COc1ccccc1C1=NCc2nnc(CSC)n2-c2ccc(Cl)cc21,-17%,
CCC(C)(O)C(=O)OC1C(=O)OC2CC3C(C)=CC(=O)C(O)C3(C)C3C4(O)OCC23C1C(C)C4O (stereo not given),,0.13 µM (active)
COc1cc(C2c3cc4c(cc3C(O)C3COC(=O)C23)OCO4)cc(OC)c1OC (stereo not given),,28.2 nM (active) and 73.1 nM (active)
COc1ccccc1-n1c(O)c(C=NC2CC2)c(=O)[nH]c1=O,,inactive
O=[N+]([O-])c1cnc2ccc3ccccc3c2c1,-17.9%,
CC(CC(C#N)(c1ccccc1)c1ccccc1)N1CCCCC1 (stereo not given),-3.92%,
C/C=C/CC1(CC)C(=O)NC(=S)NC1=O,-15.3%,
CN(C)CC1Oc2ccccc2OC1(O)c1ccccc1 (stereo not given),,2.06 µM (active)
COC1=C[C@]23CCCN2CCc2cc4c(cc2[C@@H]3[C@@H]1O)OCO4,-13.2% [at 9.04 µM],
c1ccc2c(c1)[I+]c1ccccc1-2,,33.5 nM (active) and 15.8 nM (active) and 126 nM (active)
Cc1ccc(S(=O)(=O)N2CCCc3cc(NS(=O)(=O)c4cc(C)ccc4C)ccc32)cc1,,13 µM (active)
C[C@@H]1C[C@@H]2O[C@H]2/C=C\C=C\C(=O)Cc2c(Cl)c(O)cc(O)c2C(=O)O1,,0.164 µM (active)
CC1CCCN1CCC(C(N)=O)(c1ccccc1)c1ccccc1 (stereo not given),-4.44%,
O=C(O)c1cc[c]([Sb](=[O])([OH])[OH])cc1[N+](=O)[O-],1.08%,
CN(C)C(=O)Oc1ccc(NC(=O)N2CCOCC2)cc1,15.6%,

SMILES,"activity change, negative = growth inhibition",Potency
COc1c(O)ccc2c1-c1c3c(cc4c1C(C2)N(C)CC4)OCO3 (stereo not given),-13%,
O=C(c1cc2nc(-c3ccccc3)cc(-c3ccccc3)n2n1)N1CCC2(CC1)OCCO2,,23.1 µM (active)
COc1ccc(-c2nn(CCC#N)cc2C(=O)Nc2ccc(C(C)=O)cc2)cc1,5.46%,
O=C(c1cc(S(=O)(=O)N2CCOCC2)ccc1F)N1CCC2(CC1)OCCO2,-19.4%,
O=C(Nc1cccc(F)c1)N1CC[C@@]2(CCCN(C(=O)Oc3ccccc3)C2)C1,-69.5%,
NS(=O)(=O)c1ccc(CCNC(=O)c2ccc(Cl)c(S(=O)(=O)N3CCCCCC3)c2)cc1,,23.1 µM (active)
CN(C)S(=O)(=O)c1cc(C(=O)N2CCC(C(=O)O)(c3ccccc3)CC2)ccc1Cl,-3.11%,
COc1ccc2c(c1)NP(=S)(c1ccccc1)N2 (stereo not given),,16.4 µM (active)
CCOC(=O)C1CN(C)CCC1=O (stereo not given),-26%,
O=c1[nH]c2ccccc2n1C1CCN(C(c2ccccc2)c2nnnn2Cc2ccccc2)CC1 (stereo not given),,14.6 µM (active)
COC(=O)C1=C(c2ccc(F)cc2F)C[C@@H]2CC[C@H]1N2C(=O)NC1CC1,-26.6%,
CCOP(=O)(OCC)C(O)c1ccc(OC)cc1OC (stereo not given),-3.05%,
CC1=CC(=O)C2=C(C)C[C@H](O)[C@H]3[C@H](C)C(=O)O[C@@H]3C12 (stereo not given in full),-4.46%,
C[C@@H]1CC[C@@]2(OC1)O[C@H]1C[C@H]3[C@@H]4CC=C5C[C@@H](O)[C@H](O)C[C@]5(C)C4CC[C@]3(C)[C@H]1[C@@H]2C (stereo not given in full),,18.4 µM (active)
O=C(O)COc1ccccc1/C=C1\C(=O)NC(=O)N(CCC2=CCCCC2)C1=O,0.529%,
CN(C)CC1CCCCC1=O (stereo not given),,13 µM (active)
c1ccc(CCN2CCC3(CC2)OCCO3)cc1,-14.2%,
O=c1[nH]c(=O)n(Cc2ccccc2)c(O)c1/C=N/Nc1c(F)c(F)c(F)c(F)c1F,,inactive
Cc1cc(N2C(=O)C3CCCN3C2c2ccc(Cl)c(Cl)c2)no1 (stereo not given),6.03%,
CN(C)C(=O)Oc1cc(=O)n2c3c(cccc13)CCC2,-22.8%,
CCOCCc1c(O)[nH]c(=S)[nH]c1=O,-9.37%,
COC(=O)C1=C(c2ccc(C(C)=O)cc2)C[C@@H]2CC[C@H]1N2C(=O)NCCNC(C)=O,13.1%,
O=C(COc1ccccc1Cl)Nc1ccc2nc(SCC(=O)N3CCCC3)sc2c1,,16.4 µM (active)
CCC/C(=N\O)c1c[nH]c2ccccc12,-19.1%,
